“And” between values parts separate entries of the source, which are not always exact repeats. Identical values can stand only once. Results filed as inconclusive are left out. Some compounds were tested as several samples or in several runs, with calls that do not always agree. The source made the active and inactive calls. The calls were made as follows, unless noted: active = hit-call score of the fitted dose curve at least 0.9, where 1 is the maximum; inactive = score below 0.9.

Assay [1] in a line: ATG_TCF_b_cat_CIS: Attagene CIS-FACTORIAL HepG2 Assay for human T-Cell-Factor with beta-catenin (TCF/b-cat) (AID 2282965). As to conditions: HepG2 TCF/beta-catenin cis-reporter transcription, actives raise or lower the signal. The method in brief:
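Endogenous transcription factor activity is captured through cis-promoter reporter constructs transiently introduced into human HepG2 liver cells. Induced reporter mRNA is measured after 24 h and fitted bidirectionally relative to DMSO.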

Assay [2] in a line: ATG_TAL_CIS: Attagene CIS-FACTORIAL HepG2 Assay for human TAL Basal Promoter (AID 2282966).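 Also: background control endpoint measuring basal TAL promoter reporter mRNA not a specific factor.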 As to conditions: HepG2 Attagene cis-factorial TAL promoter reporter; actives raise or lower the signal. The method, boiled down: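 Steps: transfect HepG2 with multiple reporter transcription units; dose 24 h; isolate RNA, reverse-transcribe, PCR-amplify, label with 6-FAM, digest with HpaI; resolve by capillary electrophoresis. Bidirectional fitting against DMSO baseline.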

Assay [3] can be described thus: ATG_TGFb_CIS: Attagene CIS-FACTORIAL HepG2 Assay for human Transforming Growth Factor (TGF) (AID 2282967). Particulars: HepG2 Attagene CIS TGFb reporter, mRNA transcription; actives raise or lower the signal. The method in brief:
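HepG2 cells transiently transfected with cis-promoter-driven multiplexed reporter units; 24 h compound exposure. Reporter mRNA measured by RT-PCR, 6-FAM labeling, HpaI digestion and capillary electrophoresis; bidirectional fit versus DMSO baseline.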

Assay [4] can be described thus: ATG_VDRE_CIS: Attagene CIS-FACTORIAL HepG2 Assay for human Vitamin D Receptor Element (VDRE) (AID 2282968). Particulars: HepG2 VDRE cis-reporter transcription, actives raise or lower the signal. The method, boiled down:
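In transiently transfected HepG2 liver cells, gain or loss of reporter mRNA after 24 h exposure is scored relative to DMSO, using fluorescence detection by capillary electrophoresis of RT-PCR products.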

The target of assay [5] is Nuclear receptor subfamily 1 group I member 3 (Homo sapiens) (UniProt Q14994). Put plainly: ATG_CAR_TRANS: Attagene TRANS-FACTORIAL HepG2 Assay for human Constitutive Androstane Receptor (CAR) (AID 2282969; active = hit-call score of the fitted dose curve at least 0.9, where 1 is the maximum;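 also: activators raise reporter mRNA above DMSO so AC50 marks induction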). Particulars: HepG2 Attagene TRANS-FACTORIAL CAR reporter. The method in brief:
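Readout is reporter mRNA induction, quantified by fluorescent primer extension and capillary electrophoresis after RT-PCR. Cells were HepG2 transiently carrying chimeric NR-Gal4 constructs with GAL4-UAS reporters, treated for 24 h; activity scored upward from DMSO.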

Assay [6] concerns the target Estrogen receptor (Homo sapiens) (UniProt P03372). Description: ATG_ERa_TRANS: Attagene TRANS-FACTORIAL HepG2 Assay for human Estrogen Receptor alpha (ERa) (AID 2282970; active = hit-call score of the fitted dose curve at least 0.9, where 1 is the maximum). As to conditions: HepG2 Attagene TRANS ERa GAL4 reporter, mRNA. The method in brief: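 Multiplexed cell-based reporter format in HepG2: chimeric ERa-Gal4 protein drives GAL4-UAS reporter transcription. Fluorescent reporter mRNA quantified by capillary electrophoresis 24 hours after dosing; endpoint fitted as signal gain against DMSO.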

Assay [7] deals with Steroid hormone receptor ERR1 (Homo sapiens) (UniProt P11474). Put plainly: ATG_ERRa_TRANS: Attagene TRANS-FACTORIAL HepG2 Assay for human Estrogen-Related Receptor alpha (ERRa) (AID 2282971; active = hit-call score of the fitted dose curve at least 0.9, where 1 is the maximum). As to conditions: HepG2 Attagene TRANS reporter, ERRa transactivation. The method, boiled down:
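Signal gain relative to DMSO for an ERRa-Gal4 chimeric receptor, read as reporter mRNA by RT-PCR/capillary electrophoresis. Human HepG2 liver cells, transient multiplex reporter transfection, 24 h chemical exposure.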

In assay [8] the target is X-box-binding protein 1 (Homo sapiens) (UniProt P17861). Description: ATG_Xbp1_CIS: Attagene CIS-FACTORIAL HepG2 Assay for human X-box Binding Protein 1 (XBP1) (AID 2282972). Particulars: HepG2 XBP1 cis-element reporter, Attagene multiplex; actives raise or lower the signal. The method in brief: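 HepG2 cells transiently transfected with cis-regulated multiple reporter transcription units; endogenous transcription factor activity measured 24 hours after chemical dosing. Reporter mRNA quantified by RT-PCR, 6-FAM primer extension, HpaI digestion and capillary electrophoresis; bidirectional fitting versus DMSO.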
Chain of X-box-binding protein 1 (Homo sapiens) (P17861 whole entry, looked up): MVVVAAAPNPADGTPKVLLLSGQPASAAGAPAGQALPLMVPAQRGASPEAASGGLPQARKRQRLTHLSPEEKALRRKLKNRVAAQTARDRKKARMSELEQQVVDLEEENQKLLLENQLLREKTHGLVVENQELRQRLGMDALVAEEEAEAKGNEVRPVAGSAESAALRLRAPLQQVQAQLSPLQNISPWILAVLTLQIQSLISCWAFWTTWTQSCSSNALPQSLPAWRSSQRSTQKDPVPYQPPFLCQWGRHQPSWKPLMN

The nature of assay [9]: ATG_M_19_TRANS: Attagene TRANS-FACTORIAL HepG2 Assay for M19 Transcription Factor (Internal Marker) (AID 2282974; active = hit-call score of the fitted dose curve at least 0.9, where 1 is the maximum). As to conditions: HepG2 Attagene TRANS-FACTORIAL M19 internal marker reporter. The method, boiled down:
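Measured here: internal-marker reporter transcript from HepG2 cells transfected with MRTUs, harvested at 24 h. cDNA PCR products were 6-FAM labelled by primer extension, cut with HpaI for 2 h at 37 C, and resolved by CE.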

Assay [10] can be described thus: ATG_M_06_TRANS: Attagene TRANS-FACTORIAL HepG2 Assay for M06 Transcription Factor (Internal Marker) (AID 2282983; active = hit-call score of the fitted dose curve at least 0.9, where 1 is the maximum;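 also: reporter transcript level by RT-PCR then capillary electrophoresis fluorescence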). As to conditions: HepG2 Attagene TRANS M06 internal marker reporter. The method in brief:
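Internal-marker background readout from a multiplexed TRANS reporter system in HepG2; 24 h dosing; mRNA induction quantified by RT-PCR plus capillary electrophoresis fluorescence; DMSO as negative control and baseline.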

Assay [11] has as its target Transcriptional activator Myb (Homo sapiens) (UniProt P10242). Put plainly: ATG_Myb_CIS: Attagene CIS-FACTORIAL HepG2 Assay for human Myeloblastosis (Myb) Proto-Oncogene Transcription Factor (AID 2282986). As to conditions: HepG2 Attagene CIS-FACTORIAL Myb reporter transcription; actives raise or lower the signal. The method, boiled down:
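Fluorescence signals from capillary electrophoresis of RT-PCR-amplified reporter cDNA give the read-out. Cells: HepG2 transfected with multiple cis-regulated reporter units. Exposure lasts 24 hours; DMSO defines baseline for gain or loss of signal.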

Assay [12] concerns the target Nuclear respiratory factor 1 (Homo sapiens) (UniProt Q16656). Description: ATG_NRF1_CIS: Attagene CIS-FACTORIAL HepG2 Assay for human Nuclear Respiratory Factor 1 (NRF1) Orphan Gene (AID 2282987). Particulars: HepG2 NRF1 cis-element reporter, Attagene multiplex; actives raise or lower the signal. The method, boiled down:
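Transcriptional reporter readout, one component of a 52-endpoint multiplexed HepG2 panel. Exposure 24 h; mRNA detected via RT-PCR and fluorescent capillary electrophoresis; fitting in both directions against DMSO.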

The target of assay [13] is Bile acid receptor (Homo sapiens) (UniProt Q96RI1). Description: ATG_FXR_TRANS: Attagene TRANS-FACTORIAL HepG2 Assay for Farnesoid X Receptor (FXR) (AID 2282979; active = hit-call score of the fitted dose curve at least 0.9, where 1 is the maximum;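 also: hits raise reporter mRNA above DMSO so AC50 marks FXR activation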). As to conditions: HepG2 Attagene TRANS FXR-GAL4 reporter transcription. The method, boiled down:
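After 24 h chemical treatment of transfected HepG2 cells, GAL4-UAS reporter transcripts driven by an exogenous FXR-GAL4 fusion were measured by RT-PCR and capillary electrophoresis. Increases over DMSO were fitted.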

For assay [14], the target named is Oxysterols receptor LXR-beta (Homo sapiens) (UniProt P55055). Description: ATG_LXRb_TRANS: Attagene TRANS-FACTORIAL HepG2 Assay for human Liver X Receptor beta (LXRb) (AID 2282981; active = hit-call score of the fitted dose curve at least 0.9, where 1 is the maximum). Particulars: HepG2 Attagene TRANS GAL4-LXRb reporter, mRNA. The method, boiled down:
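Cells: HepG2, transiently transfected with GAL4-UAS reporter units plus LXRb-Gal4 fusion. Treatment: 24 h. Detection: reporter mRNA by RT-PCR, 6-FAM labelling, HpaI digestion, capillary electrophoresis.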

The target of assay [15] is Hepatocyte nuclear factor 4-alpha (Homo sapiens) (UniProt P41235). Description: ATG_HNF4a_TRANS: Attagene TRANS-FACTORIAL HepG2 Assay for human Hepatocyte Nuclear Factor 4 alpha (HNF4a) (AID 2282982; active = hit-call score of the fitted dose curve at least 0.9, where 1 is the maximum). Particulars: HepG2 HNF4a transactivation reporter, mRNA readout. The method, boiled down: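 Transfected HepG2 reporter cells are dosed for 24 h; reporter RNA is reverse-transcribed, amplified, fluorescently labelled and HpaI-digested before CE sizing. Positive-direction fit against DMSO.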
Chain of Hepatocyte nuclear factor 4-alpha (Homo sapiens) (P41235 whole entry, looked up): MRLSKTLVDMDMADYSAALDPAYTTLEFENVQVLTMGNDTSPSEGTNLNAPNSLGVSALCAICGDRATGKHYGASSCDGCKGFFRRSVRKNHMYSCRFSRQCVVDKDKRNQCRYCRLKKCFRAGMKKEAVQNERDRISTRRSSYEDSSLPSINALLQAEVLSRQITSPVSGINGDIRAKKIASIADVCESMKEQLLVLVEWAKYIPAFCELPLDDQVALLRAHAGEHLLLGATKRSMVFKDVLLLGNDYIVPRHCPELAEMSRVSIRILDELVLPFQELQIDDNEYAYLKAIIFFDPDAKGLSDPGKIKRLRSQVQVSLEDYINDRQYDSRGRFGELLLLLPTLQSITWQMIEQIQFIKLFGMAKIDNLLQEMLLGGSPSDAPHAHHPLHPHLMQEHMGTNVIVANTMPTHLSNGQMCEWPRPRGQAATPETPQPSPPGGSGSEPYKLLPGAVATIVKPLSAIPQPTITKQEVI

The nature of assay [16]: ATG_M_32_TRANS: Attagene TRANS-FACTORIAL HepG2 Assay for M32 Transcription Factor (Internal Marker) (AID 2282984; active = hit-call score of the fitted dose curve at least 0.9, where 1 is the maximum;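 also: transcript level of a background control reporter unit measured by RT-PCR and capillary electrophoresis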). Particulars: HepG2 Attagene TRANS M32 internal marker reporter. The method in brief: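 Using transiently transfected HepG2 cells exposed to test chemicals for 24 h, reporter transcripts are converted to labelled cDNA fragments and quantified by capillary electrophoresis. DMSO defines the activity baseline.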

For assay [17], the target named is Nuclear receptor subfamily 4 group A member 2 (Homo sapiens) (UniProt P43354). Put plainly: ATG_NURR1_TRANS: Attagene TRANS-FACTORIAL HepG2 Assay for human Nuclear Receptor Related Protein 1 (NURR1) (AID 2282985; active = hit-call score of the fitted dose curve at least 0.9, where 1 is the maximum). Particulars: HepG2 Attagene TRANS reporter, mRNA readout. The method in brief: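 Cells: HepG2, transiently transfected. Exposure: 24 h. Detection: fluorescence of labelled RT-PCR products separated by capillary electrophoresis; upward fit versus DMSO.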
Chain of Nuclear receptor subfamily 4 group A member 2 (Homo sapiens) (P43354 whole entry, looked up): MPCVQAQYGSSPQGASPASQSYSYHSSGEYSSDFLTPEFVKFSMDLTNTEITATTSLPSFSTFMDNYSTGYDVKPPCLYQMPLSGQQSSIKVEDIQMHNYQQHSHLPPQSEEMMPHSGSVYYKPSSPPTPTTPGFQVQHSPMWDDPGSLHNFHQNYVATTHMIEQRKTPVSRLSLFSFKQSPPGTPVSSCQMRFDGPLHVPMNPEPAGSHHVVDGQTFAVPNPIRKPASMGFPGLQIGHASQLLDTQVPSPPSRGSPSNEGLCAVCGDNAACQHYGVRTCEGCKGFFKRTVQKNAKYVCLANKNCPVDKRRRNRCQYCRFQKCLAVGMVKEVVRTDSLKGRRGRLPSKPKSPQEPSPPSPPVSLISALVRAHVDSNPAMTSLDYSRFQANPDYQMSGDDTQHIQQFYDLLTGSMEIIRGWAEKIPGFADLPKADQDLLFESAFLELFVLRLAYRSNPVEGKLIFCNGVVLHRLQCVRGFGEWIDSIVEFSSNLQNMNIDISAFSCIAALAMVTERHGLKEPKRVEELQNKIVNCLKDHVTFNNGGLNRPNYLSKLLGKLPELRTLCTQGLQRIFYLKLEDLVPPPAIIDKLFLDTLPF

Assay [18] can be described thus: ATG_GAL4_TRANS: Attagene TRANS-FACTORIAL HepG2 Assay for GAL4 (Internal Marker) (AID 2282976; active = hit-call score of the fitted dose curve at least 0.9, where 1 is the maximum). As to conditions: HepG2 Attagene TRANS GAL4 internal marker reporter. The method, boiled down: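 Liver HepG2 line bearing multiplexed GAL4-UAS reporter constructs; 24 h chemical treatment. Transcripts were quantified as fluorescent fragments on capillary electrophoresis after RT-PCR and HpaI cut, with activity fitted upward from DMSO.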

For assay [19], the target named is Estrogen-related receptor gamma (Homo sapiens) (UniProt P62508). Put plainly: ATG_ERRg_TRANS: Attagene TRANS-FACTORIAL HepG2 Assay for human Estrogen-Related Receptor gamma (ERRg) (AID 2282977; active = hit-call score of the fitted dose curve at least 0.9, where 1 is the maximum;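 also: hits increase reporter signal over DMSO so potencies reflect activators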). Particulars: HepG2 Attagene TRANS reporter, ERRg transactivation. The method in brief:
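HepG2 cells transiently transfected with multiplexed GAL4-UAS reporter units and chimeric NR-Gal4 constructs were exposed to test chemicals for 24 h. Reporter mRNA was measured by RT-PCR, 6-FAM primer extension, HpaI digestion and capillary electrophoresis; gain-of-signal versus DMSO.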

Chain of Bile acid receptor (Homo sapiens) (Q96RI1 whole entry, looked up, the tested form may be a part): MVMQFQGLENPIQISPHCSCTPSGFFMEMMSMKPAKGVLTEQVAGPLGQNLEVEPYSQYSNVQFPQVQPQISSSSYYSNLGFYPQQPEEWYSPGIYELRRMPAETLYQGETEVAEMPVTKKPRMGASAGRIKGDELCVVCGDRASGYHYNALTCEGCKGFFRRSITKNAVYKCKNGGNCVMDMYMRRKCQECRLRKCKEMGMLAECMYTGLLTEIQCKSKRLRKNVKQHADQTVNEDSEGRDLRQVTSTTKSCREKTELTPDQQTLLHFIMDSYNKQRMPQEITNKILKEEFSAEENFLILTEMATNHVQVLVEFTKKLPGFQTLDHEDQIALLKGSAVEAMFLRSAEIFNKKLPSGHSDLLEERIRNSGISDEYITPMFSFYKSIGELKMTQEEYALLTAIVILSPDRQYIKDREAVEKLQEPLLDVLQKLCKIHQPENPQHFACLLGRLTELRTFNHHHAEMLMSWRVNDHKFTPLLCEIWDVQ
Chain of Nuclear respiratory factor 1 (Homo sapiens) (Q16656 whole entry, looked up): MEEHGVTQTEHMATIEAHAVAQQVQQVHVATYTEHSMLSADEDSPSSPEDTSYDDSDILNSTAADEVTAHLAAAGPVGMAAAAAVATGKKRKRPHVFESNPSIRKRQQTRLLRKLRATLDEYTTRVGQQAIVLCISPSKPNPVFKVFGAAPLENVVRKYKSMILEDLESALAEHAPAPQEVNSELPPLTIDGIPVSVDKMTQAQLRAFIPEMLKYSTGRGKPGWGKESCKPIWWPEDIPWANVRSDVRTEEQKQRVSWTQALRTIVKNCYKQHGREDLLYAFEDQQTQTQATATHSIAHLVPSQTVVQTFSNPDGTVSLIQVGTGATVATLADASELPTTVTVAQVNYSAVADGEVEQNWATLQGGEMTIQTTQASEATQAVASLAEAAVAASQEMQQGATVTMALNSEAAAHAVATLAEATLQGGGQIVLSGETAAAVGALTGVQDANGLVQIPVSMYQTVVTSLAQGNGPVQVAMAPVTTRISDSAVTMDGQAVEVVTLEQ
Chain of Transcriptional activator Myb (Homo sapiens) (P10242 whole entry, looked up): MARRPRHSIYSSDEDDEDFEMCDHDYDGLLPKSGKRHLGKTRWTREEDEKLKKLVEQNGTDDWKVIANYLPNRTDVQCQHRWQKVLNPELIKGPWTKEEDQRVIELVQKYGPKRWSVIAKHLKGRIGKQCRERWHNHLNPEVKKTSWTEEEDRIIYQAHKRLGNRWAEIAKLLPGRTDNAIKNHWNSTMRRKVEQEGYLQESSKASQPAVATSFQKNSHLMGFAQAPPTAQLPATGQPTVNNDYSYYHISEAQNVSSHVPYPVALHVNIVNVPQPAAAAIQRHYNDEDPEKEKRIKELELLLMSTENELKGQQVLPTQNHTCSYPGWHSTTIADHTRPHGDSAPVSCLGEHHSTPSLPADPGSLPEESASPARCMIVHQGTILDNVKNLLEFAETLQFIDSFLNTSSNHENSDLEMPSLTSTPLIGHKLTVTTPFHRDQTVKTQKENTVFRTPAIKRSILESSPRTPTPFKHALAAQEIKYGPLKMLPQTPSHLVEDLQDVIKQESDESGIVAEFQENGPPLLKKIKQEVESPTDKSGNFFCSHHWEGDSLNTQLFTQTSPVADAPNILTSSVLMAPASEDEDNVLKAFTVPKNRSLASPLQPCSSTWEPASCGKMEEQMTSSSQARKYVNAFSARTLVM
Chain of Estrogen receptor (Homo sapiens) (P03372 whole entry, looked up, the tested form may be a part): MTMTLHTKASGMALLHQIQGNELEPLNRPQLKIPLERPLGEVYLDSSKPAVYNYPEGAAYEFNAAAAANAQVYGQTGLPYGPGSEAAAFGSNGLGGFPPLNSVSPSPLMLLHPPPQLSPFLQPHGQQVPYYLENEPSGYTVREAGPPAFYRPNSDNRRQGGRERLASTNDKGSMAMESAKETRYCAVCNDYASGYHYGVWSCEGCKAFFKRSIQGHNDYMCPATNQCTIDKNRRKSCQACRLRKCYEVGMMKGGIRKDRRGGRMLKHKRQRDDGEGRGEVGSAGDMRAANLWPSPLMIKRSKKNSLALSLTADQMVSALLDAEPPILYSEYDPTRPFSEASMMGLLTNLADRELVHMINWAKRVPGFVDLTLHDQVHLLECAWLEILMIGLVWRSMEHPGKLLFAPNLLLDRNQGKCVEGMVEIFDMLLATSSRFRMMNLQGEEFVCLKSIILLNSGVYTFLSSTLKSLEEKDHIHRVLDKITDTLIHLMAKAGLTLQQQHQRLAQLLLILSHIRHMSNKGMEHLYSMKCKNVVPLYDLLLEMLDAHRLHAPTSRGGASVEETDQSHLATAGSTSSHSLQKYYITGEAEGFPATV
Chain of Nuclear receptor subfamily 1 group I member 3 (Homo sapiens) (Q14994 whole entry, looked up, the tested form may be a part): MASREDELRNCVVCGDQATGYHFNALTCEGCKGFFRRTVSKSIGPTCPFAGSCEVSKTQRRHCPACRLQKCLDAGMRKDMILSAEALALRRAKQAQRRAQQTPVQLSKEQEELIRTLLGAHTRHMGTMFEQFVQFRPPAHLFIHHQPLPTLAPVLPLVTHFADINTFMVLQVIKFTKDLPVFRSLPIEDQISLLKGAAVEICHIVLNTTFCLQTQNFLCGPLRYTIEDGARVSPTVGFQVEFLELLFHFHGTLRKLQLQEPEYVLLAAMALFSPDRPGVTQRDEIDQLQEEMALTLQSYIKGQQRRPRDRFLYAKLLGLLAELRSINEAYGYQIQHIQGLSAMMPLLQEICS
Chain of Oxysterols receptor LXR-beta (Homo sapiens) (P55055 whole entry, looked up, the tested form may be a part): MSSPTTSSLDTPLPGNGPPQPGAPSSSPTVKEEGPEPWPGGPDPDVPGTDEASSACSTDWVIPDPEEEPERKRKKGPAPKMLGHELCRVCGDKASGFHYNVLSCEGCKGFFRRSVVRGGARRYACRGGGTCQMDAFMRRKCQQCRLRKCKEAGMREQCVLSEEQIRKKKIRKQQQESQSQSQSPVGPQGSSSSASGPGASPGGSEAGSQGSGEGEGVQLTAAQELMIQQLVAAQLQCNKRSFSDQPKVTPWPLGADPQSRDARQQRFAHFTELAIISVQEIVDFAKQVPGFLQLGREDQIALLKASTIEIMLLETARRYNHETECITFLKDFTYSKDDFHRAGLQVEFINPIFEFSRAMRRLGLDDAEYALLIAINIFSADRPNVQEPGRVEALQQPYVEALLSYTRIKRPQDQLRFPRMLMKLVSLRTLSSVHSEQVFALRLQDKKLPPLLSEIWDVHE
Chain of Estrogen-related receptor gamma (Homo sapiens) (P62508 whole entry, looked up, the tested form may be a part): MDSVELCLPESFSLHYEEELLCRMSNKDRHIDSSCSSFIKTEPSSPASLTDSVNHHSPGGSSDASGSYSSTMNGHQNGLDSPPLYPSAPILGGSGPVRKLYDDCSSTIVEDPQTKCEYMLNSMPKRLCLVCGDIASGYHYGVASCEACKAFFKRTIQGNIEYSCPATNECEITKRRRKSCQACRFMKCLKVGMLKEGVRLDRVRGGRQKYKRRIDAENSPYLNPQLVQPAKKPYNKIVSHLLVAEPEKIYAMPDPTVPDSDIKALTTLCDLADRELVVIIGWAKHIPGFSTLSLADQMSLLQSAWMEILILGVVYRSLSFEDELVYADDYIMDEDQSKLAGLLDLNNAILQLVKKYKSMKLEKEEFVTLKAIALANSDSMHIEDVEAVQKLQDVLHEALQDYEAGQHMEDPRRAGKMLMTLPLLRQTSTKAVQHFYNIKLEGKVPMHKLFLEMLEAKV

In the case of `CCCCOCCO`, the molecule was called inactive in [1], in [2], in [3], in assay [4], in assay [5] and in [6]. Also, the call in assay [7], in [8], in assay [9], in assay [10], in [11] and in assay [12] was inactive.
Take `CCCOc1sc(C(=O)N2CCC(c3cc(CN)ccc3F)CC2)c(C)c1Br`: the molecule was called inactive in assay [1], in assay [2], in assay [3], in assay [4], in assay [6] and in [8]. Further, the molecule was classed as inactive in [9], in assay [13], in [15], in [16], in assay [17] and in assay [11]. In addition, the call in assay [12] was inactive. Also, the half-maximal activity concentration (AC50) (usually the concentration giving half of the maximal activity seen) in assay [14] is 1.46 µM (active).
Turning to `CC[C@H](c1ccc(O)cc1)[C@@H](CC)c1ccc(O)cc1`, the half-maximal activity concentration (AC50) in assay [1] is 9.79 µM (active) and 15.4 µM (active) and 11.1 µM (active); in assay [4] it was 3.47 µM (active) and 2.97 µM (active). Besides, the molecule was called inactive in [1], in assay [2], in assay [4], in assay [5], in [8] and in assay [9]. Further, the outcome in assay [18], in assay [13], in [14], in [15], in assay [10] and in [16] was inactive. In addition, the result in assay [17], in [11] and in assay [12] was inactive.
As for `CCc1nn(C2CCCCC2)c2cc(C3(C#N)CCC(C(=O)O)CC3)ccc12` (stereo unspecified), the values for the AC50 in assay [1], in assay [4] and in assay [12] were 52.3 µM (active), 48.7 µM (active) and 100 µM (active), respectively. The result in assay [2], in assay [3], in assay [6], in [8], in assay [19] and in assay [13] was inactive. The call in [10], in assay [16], in assay [17] and in [11] was inactive.

The values above are taken from PubChem BioAssay (EPA / NIEHS).
